From paper PMC5540273 (PLoS ONE, 2017)

system: ADCK4; conditions: concentration: 1 μM, replicates: in singlicate; n = 1
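Note: KINOMEscan kinase panel screen.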

| SMILES | %Inh [%] |
| --- | --- |
| N#Cc1ccc(-c2cc(-c3c[nH]nc3-c3ccccn3)ccn2)cc1 [GW693028] | 20 |
| O=C(Nc1n[nH]c2cc(-c3cccc(F)c3)ccc12)C1CC1 [SB-735464] | 0 |
| COc1cc2c(cc1OC[C@@H](O)CO)ncc1c3ccc(C#N)cc3[nH]c21 | 0 |
| CCCCCc1nc2c(N)ncnc2n1CCCCC [SKF-97255] | 0 |
| Cc1cccc(Cn2ccn3c(=O)cc(N4CCOCC4)nc23)c1 [GSK2297542] | 44 |
| CCn1cnc2c(N)ncnc21 [GW345098] | 0 |
| Cn1ccc2ncnc(Oc3ccc(NC(=O)Nc4ccncc4)c(Cl)c3)c21 | 0 |
| Cn1cc(-c2ccc3c(c2)CCN3C(=O)Cc2ccccc2Cl)c2c(N)ncnc21 [GSK2608885] | 88 |
| Cl.Nc1ncnc2occ(-c3ccc(NC(=O)Nc4cc(C(F)(F)F)ccc4F)cc3)c12 [SB-707548] | 28 |
| Cc1ccc(C(=O)NCC(N)=O)cc1-n1c(C)cc(OCc2ccc(F)cc2F)c(Br)c1=O | 2 |
| NCC(NC(=O)c1cc(-c2cn[nH]c2)c(-c2ccnc3[nH]ccc23)s1)c1ccccc1.O=C(O)C(F)(F)F.O=C(O)C(F)(F)F (centres unmarked) [GSK1325775] | 58 |
| CN(C(=O)c1ccc(-c2cc(-c3c[nH]nc3-c3ccccn3)ccn2)cc1)C1CCOCC1 [GW810083] | 24 |
| Cc1nnc(-c2ccc(C)c(-c3ccc(C(=O)Nc4ccc(NS(C)(=O)=O)cc4)cc3)c2)o1 [GW702865] | 14 |
| CN(C1=C(c2ccccc2)C(=O)NC1=O)c1ccccc1 [SB-334860] | 15 |
| Cc1cccc(-c2nc(Nc3ccc4ncsc4c3)c3ccccc3n2)n1 [GW867588] | 0 |
| NS(=O)(=O)CCc1cccc(Nc2nccc(-c3c(-c4cccc(NC(=O)c5c(F)cccc5F)c4)nn4ccccc34)n2)c1 [GSK336735] | 42 |
| CNc1ncnc2[nH]ncc12 [SKF-18355] | 10 |
| Cc1c2ccc(N(C)c3ccnc(Nc4cccc(S(N)(=O)=O)c4)n3)cc2nn1Cc1ccccc1.Cl.Cl [GW787226] | 0 |

| SMILES | %Inh [%] |
| --- | --- |
| COc1ccc(CNC(=O)NC2CCN(c3ccnc(Nc4ccc(OC)cc4)n3)C2)cc1 (centres unmarked) [GSK1379727] | 59 |
| Cc1nnc(-c2ccc3occ(-c4ccc(C(C)O)cc4)c3c2)o1 (centres unmarked) | 0 |
| Fc1ccc(-c2nn3c(OCC(F)(F)F)cccc3c2-c2ccncc2)cc1 [GW514784] | 46 |
| O=C1Cc2cc(Nc3nc(NCc4cccc(S(=O)(=O)C(F)(F)F)c4)ncc3C(F)(F)F)ccc2N1 | 2 |
| O=C(NCCNc1ccnc(Nc2ccc(F)cc2)n1)c1cc2ccccc2s1 [GSK1379874] | 27 |
| Nc1nccc(-c2c(-c3ccc(F)cc3)ncn2C2CCN(CC(F)(F)F)CC2)n1 [SB-236560] | 47 |
| Nc1nc(-c2ccc3c(N)n[nH]c3c2)cc(N2CCCC2)n1 [GSK2227430] | 2 |
| O=c1cc(N2CCOCC2)nc2n(Cc3cccc(Cl)c3Cl)c(C3CC3)nn12 [GSK2358994] | 0 |
| N#Cc1c(N2CCOCC2)sc(-c2ccn[nH]2)c1-c1ccc(Cl)cc1 | 0 |
| NS(=O)(=O)c1cccc(-c2ccc3nccc(-c4cccc(S(N)(=O)=O)c4)c3c2)c1 [GW867253] | 10 |
| O=c1cc(N2CCOCC2)nc2n(Cc3cccc(F)c3)ccn12 [GSK2297430] | 0 |
| Cc1cccc(-c2nc(-c3ccc(S(C)(=O)=O)cc3)sc2-c2ccncc2)c1 | 0 |
| COCCNC(=O)c1ccc(-c2cc(C(=O)NC3CC3)cc(F)c2C)cc1 [GW868318] | 0 |
| Cc1cn2c(=O)cc(N3CCOCC3)nc2n1Cc1cccc(Cl)c1Cl [GSK2334006] | 17 |
| COc1ccc(COc2cc(-n3cnc4ccccc43)sc2C(N)=O)cc1 [GSK1024304] | 0 |
| CN1c2ccc(NCc3ccc(F)cc3)cc2-c2c(cnn2C)S1(=O)=O | 0 |
| O=C(NOCC1CC1)c1ccc(F)c(F)c1Nc1ccc(I)cc1Cl | 0 |
